Measurements published in ChEMBL document CHEMBL3988442, “University of Dundee, Small-Polar-MMV Screening Library” (2021).
In all, about 53,000 compounds went through this assay and about 900 (1.7%) showed an effect of 50% or more. The entries come from a sample that favours strong results as a whole.

system: Mycobacterium tuberculosis; test: Cornell - Phenotypic assay to identify agents that inhibit growth of Mycobacterium tuberculosis; format: functional; parameters: scale not given: direction of the effect not stated beside the values; settings: 10 mM as filed; unlikely as a test dose

SMILES | Percent Effect
O=C(COc1ccc2c(c1)CCC2)N1CCCC1c1ccc[nH]1 (configuration not stated) | 107.5%
CCSc1ncccc1C(=O)NCc1ccc(N(C)C)cc1 | 4.638%
CCc1noc(CN(Cc2ccc3c(c2)OCO3)C2CCCC2)n1 | 1.573%
Cc1cc(NC(=O)N2CCN(c3cccs3)CC2)ccc1C(N)=O | 3.823%
O=C(O)C(F)(F)F.O=C(O)C(F)(F)F.c1cc(CN2C[C@@H]3OCCN(CC4CC4)[C@@H]3C2)n[nH]1 | 4.885%
COc1cccc(CN2CCCC(Cn3nc(C)nc3C)C2)c1 (configuration not stated) | 16.57%
Cc1cc(C)n(CC2CCCN2C(=O)c2ccc3nnc(C)n3c2)n1 (configuration not stated) | 12.74%
CNc1cc(-c2ccccc2CN)c2cc[nH]c2n1 | 23.62%
COCc1cc(N2CCc3onc(-c4cccc(OC)c4)c3C2)ncn1 | 25.42%
Cc1ccc2c(n1)N(Cc1cccnc1)CCN(C(=O)C1CC=CC1)C2 | 30.61%
CCCC(=O)N(CCCN1CCOCC1)c1nc2c(C)c(C)ccc2s1.Cl | 69.7%
CCOC1CC2(CCN(c3cnccn3)CC2)c2ccccc21 (configuration not stated) | 32.32%
Cc1noc(C)c1C(=O)N[C@@H]1CCC[C@@H](Oc2ccccc2)[C@@H]1O | 50.47%
CCC(CN1CCOCC1)n1cncc1-c1ccc2c(c1)CCCN2C.Cl (configuration not stated) | 15.31%
O=C(Nc1cccs1)NC(CCCO)c1ccccc1 (configuration not stated) | 101.4%
COC(=O)CCc1c(C)nc2cc(O)nn2c1C | -35.79%
Cc1cnn(CCNCc2csc(C)n2)c1 | 2.389%
CNC(C)Cc1ccccc1Sc1ccc(O)cc1.Cl (configuration not stated) | 105.4%
OCC1(CC2CCCCO2)CCN(c2cnc3ccccc3n2)CC1 (configuration not stated) | 107%
CCc1cccc(OCCN(C)C(=O)c2ccccc2NCC(=O)O)c1 | 10.74%
C/N=C1\c2cc3cc(OC)ccc3n2CCN1C.Cl | -3.392%
CC(C)CCCNC(=O)Nc1ccc(F)c(C(N)=O)c1 | -8.199%
CC(C)CN1C(=O)C2(CCN(Cc3nccs3)C2)c2ccccc21.O=C(O)C(F)(F)F (configuration not stated) | 25.63%
Cc1ccc(C(=O)N2CCOC(c3ncc(CN(C)C)[nH]3)C2)cc1F (configuration not stated) | 14.93%
Cc1nc(CNC(=O)c2cc(Cn3ccnc3C(C)C)[nH]n2)sc1C | -7.755%
N#Cc1nc(COc2ccc3c(c2)OCO3)oc1NC1CC1 | 0.1825%

SMILES | Percent Effect
N[C@H]1CC[C@@H](n2cc(C(=O)NC3CCc4ccccc4C3)nn2)CC1 (some centres not stated) | 43.67%
CNc1ccc(C2CN(c3cc(C)nc(N)n3)CCO2)nc1 (configuration not stated) | 24.16%
Cc1cc(CN2CCN(CC3CC3)[C@@H]3CS(=O)(=O)C[C@@H]32)cc(C)c1O | 106.4%
CCOCC(O)CN1CCN(C(=O)c2ccc(N(C)C)nc2)CC1 (configuration not stated) | 18.97%
COC(=O)[C@H](CC(C)C)NC(=O)c1snnc1-c1ccc(OC)cc1 | 25.36%
Cc1ccc(-c2noc(C3CCN3C(=O)c3ccn(C)n3)n2)s1 (configuration not stated) | 54.98%
CN1CCC2(CC1)C(=O)N(CC1CC1)c1ccccc12.O=C(O)C(F)(F)F | 8.295%
COc1ccc(-c2cn([C@H](CO)CC(C)C)nn2)cn1 | 26.72%
Br.Cc1cccc(N(CC(=O)c2ccccc2)C2=NCCCCC2)c1 | 13.79%
CCC(O)Cn1nc(-c2ccc(C(=O)O)cc2)cc1-c1ccc(F)cc1 (configuration not stated) | 43.49%
Cn1nccc1-c1cncc(C2CCCN(S(C)(=O)=O)C2)n1 (configuration not stated) | 20.84%
Cc1nnc2ccc(N3CCC4(CCOC4)C3)nn12 (configuration not stated) | 16.18%
COC(=O)Nc1nc2c(s1)CN(C(=O)NCc1cccs1)CC2 | 35.61%
Cl.Clc1cccc(N[C@H]2CCCN[C@H]2Cc2ccccc2)c1 | 107%
Cc1ccc2nnc(C(=O)NCC3CCCC3)nc2c1 | 99.7%
CS(=O)(=O)NC[C@H]1OC[C@H]2CN(CCc3ccccc3)CC[C@H]21.O=C(O)C(F)(F)F | 1.676%
COCCNC(=O)c1cc2c(c3ccccc3n2C)n1C(=O)N(C)C | 18.89%
Oc1ccccc1-c1n[nH]c(C2CC2)n1 | -27.03%
Cc1cnc(N2CCCn3c(nnc3CN(C)C(C)C)C2)nc1.O=C(O)C(F)(F)F | 8.261%
COc1ccc(OC)c(CN(Cc2ccco2)Cc2[nH]cnc2C)c1.O=C(O)CC(O)(CC(=O)O)C(=O)O | 50.25%
CC(C)(C)n1ncc2c(=O)[nH]c(N3CCN(CCO)CC3)nc21 | 21.4%
CN(C)C(=O)c1cn2cc(-c3ccccc3Cl)n(CC3CC3)c(=O)c2n1 | 8.491%
Cn1ncc2c(NCCn3cccc3)nc(C3CCCC3)nc21 | 23.68%
Cc1ccc(N(C)[C@@H]2CC[C@@H]3CN(C(=O)C4CCOCC4)C[C@@H]32)nn1 | -1.727%
Cc1nc(NC2CCN(S(=O)(=O)c3ccccc3)CC2)[nH]c(=O)c1C | -2.855%
CCc1noc(CN(Cc2cccs2)CC2CCCO2)n1 (configuration not stated) | -2.113%

SMILES | Percent Effect
Cn1ccc2ccc(C(=O)NC3CCOC(C)(C)C3)cc21 (configuration not stated) | 33.83%
CNC(=O)CC1CCN(C(=O)NCc2cn3c(C)cccc3n2)CC1 | 20.05%
O=C(NCCCN1CCOCC1)Nc1cnc2cc(Cl)ccc2c1O | 32.37%
CN(C)CC1CN(c2cnc3ccccc3n2)CCO1 (configuration not stated) | -10.68%
Cn1c(NC(=O)CNC(=O)C2CC2)nc2cc(Cl)ccc21 | -3.36%
NC(=O)c1ccc(NC(=O)N2CCN(c3cccs3)CC2)c(F)c1 | 54.78%
COc1c(Br)cccc1CCNC(=O)c1ccon1 | 37.39%
Cl.Cl.O=C1NC2(CCNCC2)CC1c1ccncc1 (configuration not stated) | -12.16%
Cc1ccc(CCCC(=O)N(C)CCN2CCOCC2)cc1 | -37.37%
Cc1cnn(C2CN(Cc3nc4cc(Cl)ccc4n3C)C2)c1 | 63.15%
CC(=O)c1cccc(NC(=O)Cn2cc(I)cn2)c1 | 18.59%
CC(C)N1CCC(Cc2cncc(-c3cccc(C(=O)O)c3)n2)CC1 | -33.1%
Cc1nc(-c2ccccc2)nc2c1CCN(Cc1nccn1C)CC2 | 6.349%
Cn1ncc2c(NCCOCc3ccccc3)nc(C3CCCC3)nc21 | 58.05%
CO[C@@H]1CCN(c2nnc(C)s2)C[C@@H]1Cc1ccccc1.O=C(O)C(F)(F)F | 33.57%
COc1ccc([C@@H]2CN(Cc3ccncc3)C[C@H]2c2cc[nH]n2)cc1.O=C(O)CC(O)(CC(=O)O)C(=O)O | 34.94%
Cc1nc(CCNC(=O)NCc2cccc(N(C)C)n2)cs1 | -57.29%
Cc1ccc(CNCc2cccc3cn[nH]c23)c(OC2CCOC2)c1 (configuration not stated) | 31.88%
Cc1ccccc1OC1CCN(CC(=O)Nc2cn(C)nc2C)CC1 | 69.1%
CC(=O)c1c(C)nn(CC(=O)Nc2ccc(Br)cc2)c1C | 109.5%
CCS(=O)(=O)Nc1ccn(Cc2cccc(F)c2)n1 | -38.51%
CCn1ccc(-c2cc(NCCCOc3cccc(C)c3)nc(C)n2)n1 | 27.92%
COc1ccc(NC(=O)Cn2c(=O)nc(N)c3cc(C)sc32)cc1 | 0.3474%
N#Cc1ccc(C(=O)O)nc1/C=C/c1cccc(Cl)c1 | -13.81%
O=C(Nc1nc2c(s1)CN(S(=O)(=O)C1CC1)CC2)c1c(F)cccc1F | 0.32%
CN(CCn1nc2ccccn2c1=O)CC(=O)NC1CC1 | -0.7088%

SMILES | Percent Effect
Cn1cc(-c2nc(C(=O)N3CCCC3c3cnn(C)c3)cs2)cn1 (configuration not stated) | 20.68%
COc1ccc(-n2cc(CCO)cn2)cc1C | 105.1%
c1cncc(CNCCc2cccs2)c1 | 34.29%
Cc1nc2sccn2c1CNC1(c2ccccc2F)CCCC1.O=C(O)CC(O)(CC(=O)O)C(=O)O | 21.81%
N#CCCCn1nnnc1Cc1ccc(Br)cc1 | 19.45%
Cc1cc2nc(C(C)C)cc(N3CCC(O)CC3)n2n1 | 7.748%
COc1ccc(CNC(C)c2ccc(Cl)cc2)c(OC)c1OC (configuration not stated) | 4.187%
Cc1cc(C)nc(C2CCN(C(=O)c3cncnc3C)C2)n1 (configuration not stated) | -38.99%
CC(C)c1noc(CCNC(=O)N2CCN(c3cccs3)CC2)n1 | 4.976%
COC(=O)[C@H](CCSC)NC(=O)Cn1ccc2c(Cl)cccc21 | 106.6%
O=C(O)C(F)(F)F.O=C(O)C(F)(F)F.O=C(c1ccc(F)cc1)N1CCN2C[C@H](OCc3cccnc3)C[C@H]2C1 | 19.5%
CCn1ccnc1CN1CCCN(C(=O)COC2CCCC2)CC1 | -24.49%
COc1cccc(C2C3=C(COC3=O)Nc3[nH]nc(C)c32)c1O (configuration not stated) | -49.1%
COc1cc(C(=O)NS(=O)(=O)c2cccc(C#N)c2)ccc1C | 15.37%
CCOCCCn1c(NC(=O)c2ccc(C)nc2)nc2ccccc21 | 49.04%
CCc1ccc2c(C3CN(S(C)(=O)=O)C3)ncn2c1 | 13.01%
Cc1cnn(CCNCc2ccc(OCc3cccnc3)cc2)c1 | -17.94%
Cc1noc([C@H]2C[C@H]3OCC[C@H]3N(C3CCC3)C2)n1.O=C(O)C(F)(F)F | -34.16%
CSc1nnc(N(CCC#N)CCC#N)s1 | 7.045%
CCN(CC)CCn1c(=O)oc2ccccc21.Cl | 61.39%
Cn1ncc2c(NCCC34CCCN3CCC4)nc(C3CCCC3)nc21 | 10.87%
CN(Cc1cccc(F)c1)C(=O)CN1CCCC1CCc1ccccc1 (configuration not stated) | 61.93%
CCOc1cccc2c1OCC(C(=O)NS(=O)(=O)Cc1ccccc1)=C2 | 106.8%
CN1CCOC(C)(C(=O)N2CCN(C3CCCC3)CC2)C1 (configuration not stated) | -58.81%
